This passage reports outcome and AC50 results from PubChem BioAssay (EPA / NIEHS).

Experiment [1] can be described thus: ATG_Ets_CIS: Attagene CIS-FACTORIAL HepG2 Assay for human Erythroblast Transformation Specific (ETS) (AID 2282941). The conditions noted are these: HepG2 ETS cis-reporter transcription, actives raise or lower the signal. The essentials: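 Human HepG2 hepatoma cells were transiently transfected with promoter-driven reporter constructs and treated for 24 hours. Reporter transcripts were quantified by RT-PCR with fluorescent primer extension; bidirectional curve fitting used DMSO as reference.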

Experiment [2] has as its target Hepatocyte nuclear factor 3-beta (Homo sapiens) (UniProt Q9Y261). The experiment in a line: ATG_FoxA2_CIS: Attagene CIS-FACTORIAL HepG2 Assay for human Forkhead box A2 (FOXA2) (AID 2282942). To be noted: HepG2 cis-reporter transcription factor activity, 24 h; actives raise or lower the signal. The essentials: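 HepG2 cells transiently transfected with multiple cis-regulated reporter transcription units, dosed for 24 h. Reporter mRNA measured by RT-PCR, 6-FAM labelling, HpaI digestion and capillary electrophoresis; bidirectional fitting against DMSO baseline.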

A short description of experiment [3]: ATG_FoxO_CIS: Attagene CIS-FACTORIAL HepG2 Assay for human Forkhead box O (FoxO) (AID 2282943). To be noted: HepG2 Attagene cis-reporter, FoxO element, mRNA; actives raise or lower the signal. In a few lines: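 Read-out: fluorescence of 6-FAM-labelled reporter cDNA fragments resolved by capillary electrophoresis. Transiently transfected HepG2 cells were dosed for 24 h; activity fitted in both directions relative to DMSO controls.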

Experiment [4] can be described thus: ATG_GATA_CIS: Attagene CIS-FACTORIAL HepG2 Assay for human GATA Binding Protein (AID 2282944). To be noted: HepG2 GATA cis-element reporter, Attagene multiplex mRNA; actives raise or lower the signal. In a few lines:
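Read-out: fluorescent reporter mRNA fragments resolved by capillary electrophoresis after RT-PCR. Human liver HepG2 cells carried transiently transfected cis-regulated reporter constructs; chemicals incubated 24 h; gain or loss of signal fitted relative to DMSO.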

In experiment [5] the target is Bile acid receptor (Homo sapiens) (UniProt Q96RI1). The experiment in a line: ATG_IR1_CIS: Attagene CIS-FACTORIAL HepG2 Assay for human Nuclear Receptor Subfamily 1 Group H Member 4 (NR1H4), IR1 submotif (AID 2282946). To be noted: IR1 reporter transcription, actives raise or lower the signal. In a few lines:
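HepG2 cells transiently transfected with multiple cis-promoter-driven reporter units to measure endogenous transcription factor activity; 24 h exposure. Reporter mRNA read by RT-PCR, FAM labelling, HpaI digestion and capillary electrophoresis. Bidirectional fit versus DMSO.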

Experiment [6] can be described thus: ATG_ISRE_CIS: Attagene CIS-FACTORIAL HepG2 Assay for human Interferon Regulatory Factor 1 (IRF1) binding to an Interferon-Stimulated Response Element (ISRE) (AID 2282948). The conditions noted are these: HepG2 ISRE cis-reporter (Attagene), mRNA transcription readout; actives raise or lower the signal. The essentials: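 Cell-based cis-reporter assay; HepG2; 24 h exposure; reporter mRNA by RT-PCR plus capillary electrophoresis fluorescence; activity in either direction scored relative to DMSO.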

Experiment [7] is described as follows: ATG_M_32_CIS: Attagene CIS-FACTORIAL HepG2 Assay for M32 Transcription Factor (Internal Marker) (AID 2282949).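 Note: background control marker of the multiplexed CIS panel rather than a real target.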 The conditions noted are these: HepG2 Attagene cis-factorial M32 reporter, mRNA; actives raise or lower the signal. The essentials: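 Internal background marker read-out: RT-PCR/capillary electrophoresis fluorescence of reporter transcripts from transiently transfected HepG2 cells after 24 h chemical exposure. Activity fitted bidirectionally relative to DMSO negative control.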

The nature of experiment [8]: ATG_ERE_CIS: Attagene CIS-FACTORIAL HepG2 Assay for Estrogen Response Element (ERE) (AID 2282940). To be noted: HepG2 ERE cis-reporter, Attagene RNA transcript; actives raise or lower the signal. The essentials:
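Readout: reporter mRNA induction by RT-PCR, FAM-labelled primer extension, HpaI digestion and capillary electrophoresis, 24 h after dosing transfected HepG2 cells. Endogenous transcription factors act on cis-element-regulated reporters. Gain or loss fitted against DMSO.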

Experiment [9] is described as follows: ATG_GLI_CIS: Attagene CIS-FACTORIAL HepG2 Assay for human Zinc Finger Protein GLI1 (AID 2282945). To be noted: HepG2, Attagene cis-factorial reporter mRNA, GLI element; actives raise or lower the signal. In a few lines: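 Transiently transfected HepG2 cells report endogenous transcription factor activity via cis-element-driven reporter units. After 24 h compound exposure, reporter mRNA was measured by RT-PCR with capillary electrophoresis; bidirectional fitting against DMSO baseline.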

Experiment [10] in a line: ATG_GRE_CIS: Attagene CIS-FACTORIAL HepG2 Assay for human Glucocorticoid Response Elements (GRE) (AID 2282947). To be noted: HepG2 GRE cis-reporter, Attagene multiplex mRNA; actives raise or lower the signal. The essentials: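 Endogenous transcription factor activity is read through cis-element reporter constructs transiently transfected into HepG2 cells. After 24 h treatment, labelled RT-PCR products are resolved by capillary electrophoresis; DMSO sets baseline for bidirectional curve fitting.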

“And” between values parts separate entries of the source, which are not always exact repeats. Equal entries are not always repeated. Some structures have more than one record in an assay (separate samples or runs), and their calls can disagree. The source made the active and inactive calls. Rule for the calls: active = hit-call score of the fitted dose curve at least 0.9, where 1 is the maximum; inactive = score below 0.9.

Bile acid receptor (Homo sapiens), sequence (Q96RI1 whole entry, looked up): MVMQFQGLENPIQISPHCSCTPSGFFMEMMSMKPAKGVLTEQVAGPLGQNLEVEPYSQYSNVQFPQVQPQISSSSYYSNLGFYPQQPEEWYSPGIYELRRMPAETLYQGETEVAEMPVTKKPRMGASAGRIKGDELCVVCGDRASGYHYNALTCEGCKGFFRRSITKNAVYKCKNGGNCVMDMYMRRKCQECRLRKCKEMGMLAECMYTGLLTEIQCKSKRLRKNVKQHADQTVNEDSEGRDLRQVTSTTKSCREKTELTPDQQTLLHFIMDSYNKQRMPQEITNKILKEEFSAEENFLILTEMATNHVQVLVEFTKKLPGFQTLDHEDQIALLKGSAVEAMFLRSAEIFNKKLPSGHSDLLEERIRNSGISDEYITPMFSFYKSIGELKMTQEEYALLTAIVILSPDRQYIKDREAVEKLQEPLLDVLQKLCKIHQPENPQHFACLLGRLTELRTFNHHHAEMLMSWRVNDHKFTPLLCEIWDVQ
Hepatocyte nuclear factor 3-beta (Homo sapiens), sequence (Q9Y261 whole entry, looked up): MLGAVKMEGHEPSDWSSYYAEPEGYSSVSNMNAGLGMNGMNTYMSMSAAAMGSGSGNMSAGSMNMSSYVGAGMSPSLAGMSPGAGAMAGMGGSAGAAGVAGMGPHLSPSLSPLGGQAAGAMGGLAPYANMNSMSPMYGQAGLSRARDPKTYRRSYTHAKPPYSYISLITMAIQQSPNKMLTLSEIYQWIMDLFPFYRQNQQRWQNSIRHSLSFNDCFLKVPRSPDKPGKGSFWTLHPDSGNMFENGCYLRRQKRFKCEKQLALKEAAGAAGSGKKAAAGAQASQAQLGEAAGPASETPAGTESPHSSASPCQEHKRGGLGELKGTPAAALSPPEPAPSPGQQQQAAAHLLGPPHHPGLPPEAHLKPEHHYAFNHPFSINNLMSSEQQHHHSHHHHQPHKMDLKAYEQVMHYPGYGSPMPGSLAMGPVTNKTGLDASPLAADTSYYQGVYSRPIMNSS

On to `O=C(O)C(F)(F)C(F)(F)C(F)(F)C(F)(F)C(F)(F)C(F)(F)C(F)(F)C(F)(F)C(F)(F)C(F)(F)F`, for which the outcome in experiment [1], in experiment [2], in experiment [3], in experiment [4], in experiment [5] and in [7] was inactive. The AC50 was 148 µM (active) in experiment [4]; 44.5 µM (active) and 20.1 µM (active) in [6]; 160 µM (active) in [7].
For the molecule `COC(=O)Cc1ccccc1`, the result in [8], in experiment [1], in experiment [2], in [3], in experiment [4] and in experiment [6] was inactive. Moreover, in [7], the molecule was called inactive.
For the molecule `COc1cc(-c2ccc(N)c(OC)c2)ccc1N`, the AC50 in experiment [1] is 100 µM (active); in experiment [6] it was 53.6 µM (active). The outcome in [1], in [2], in experiment [3], in [4], in experiment [9] and in experiment [6] was inactive. In experiment [7], the result was inactive.
In the case of `N#CN=C(N)N`, the molecule was called inactive in experiment [8], in experiment [1], in experiment [2], in [3], in [4] and in [5]. Also, the result in experiment [6] and in experiment [7] was inactive.
`CN(C)N=O`: the result in [1], in experiment [2], in experiment [3], in [4], in [9] and in experiment [5] was inactive. In addition, the molecule was classed as inactive in [6] and in experiment [7].
In the case of `C[C@@H]1C[C@@H]([C@H](O)CC2CC(=O)NC(=O)C2)C(=O)[C@@H](C)C1`, the concentration at half-maximal activity (AC50) in [1] is 6.31 µM (active) [middle of 4 runs]; in [2], 10.1 µM (active); in experiment [5], 0.304 µM (active). For the same molecule, the outcome in experiment [2], in experiment [4], in experiment [9], in experiment [5] and in experiment [7] was inactive.
As to `COc1cccc(C=O)c1`, the molecule was classed as inactive in [8], in experiment [1], in experiment [2], in [3], in [4] and in experiment [6]. In addition, the molecule was called inactive in experiment [7].
In the case of `CC(C)c1cccc(C(C)C)c1O`, the call in [8], in experiment [1], in experiment [2], in experiment [3], in experiment [4] and in experiment [6] was inactive. Also, in [7], the outcome was inactive.
As to `O=C1C2(Cl)C3(Cl)C4(Cl)C(Cl)(Cl)C5(Cl)C3(Cl)C1(Cl)C5(Cl)C24Cl` (stereo not given), the AC50 was 20.3 µM (active) in [1], 14.9 µM (active) in [4], 7.38 µM (active) in [5] and 15.1 µM (active) in experiment [6]. In addition, the result in experiment [1], in experiment [2], in experiment [3], in experiment [4], in experiment [5] and in experiment [6] was inactive. In addition, the call in experiment [7] was inactive.
For `CC(C#N)CCC#N` (stereo not given), the call in experiment [8], in experiment [1], in experiment [2], in [3], in [4] and in [10] was inactive. The result in experiment [6] and in experiment [7] was inactive.
On to `O=CC=O`, for which the outcome in experiment [8], in experiment [1], in experiment [2], in experiment [3], in experiment [4] and in experiment [6] was inactive. Besides, the molecule was classed as inactive in experiment [7].
Consider `ClCc1ccccn1`, for which the call in experiment [8], in [1], in experiment [2], in experiment [3], in experiment [4] and in experiment [10] was inactive. For the same molecule, the result in experiment [6] and in experiment [7] was inactive.
`ClCC(Cl)CCl`: the result in [1], in [2], in experiment [3], in [4], in [9] and in [6] was inactive. Also, in experiment [7], the call was inactive.
In the case of `CC(=O)c1cc(C(C)(C)C)cc2c1CCC2(C)C`, the molecule was classed as inactive in experiment [8], in experiment [1], in [3], in experiment [4], in [6] and in [7]. Besides, the half-maximal activity concentration (AC50) in experiment [2] was 147 µM (active); in [10], 73.9 µM (active).
Turning to `CC1(C)Cc2cccc(O)c2O1`, the outcome in experiment [8], in experiment [1], in experiment [2], in experiment [3], in [4] and in [6] was inactive. Also, the call in experiment [7] was inactive.
`O=c1[nH]c(=O)[nH]c(=O)[nH]1`: the molecule was called inactive in experiment [1], in experiment [2], in experiment [3], in [4], in experiment [9] and in [10]. The result in experiment [6] and in experiment [7] was inactive.
Regarding `O=C(NCO)NCO`, the concentration at half-maximal activity (AC50) in [8] was 54.5 µM (active). The call in [1], in experiment [2], in [3], in experiment [4], in experiment [10] and in experiment [6] was inactive. Moreover, the molecule was classed as inactive in experiment [7].
